# Biological target: AMP-activated protein kinase, AMPK (Homo sapiens) (UniProt P54646+O43741+P54619+Q9UGJ0+Q9Y478+Q13131+Q9UGI9)
# Assay: AMP-dependent Kinase enzyme assay. An in vitro enzyme assay that detects ADP turnover that is directly proportional to AMPK activity. This uses naive AMPK that is activated during the assay with MK-8722
# Type: functional
# Design: scale not given: direction of the effect not stated beside the values
# Details: 30 µM
row,Compound,Percent Effect [%]
1,CN(C)CC1(O)CCCN(C(=O)Cn2nc3ccccc3n2)CC1 (centres undefined),-12.7
2,CCCN(CCC)C(=O)CN1CCCC1C(=O)N(C)C (centres undefined),-3.78
3,OCCN1CCN(Cc2coc(-c3ccccc3Cl)n2)CC1,-12.1
4,COc1ccc(CCC(=O)N2CCN(c3nc(C)ns3)CC2)cc1,-3.26
5,COCc1cc(N(C)Cc2cc(C(C)(C)C)n[nH]2)ncn1,-7.3
6,CC(C)Cc1nc(C[S+]([O-])CC(=O)NCc2ccccc2)no1 (centres undefined),0.747
7,CCc1nn(C)c(Cl)c1CN1CCCC2(C1)CN(C)C(=O)O2 (centres undefined),5.15
8,COc1ccccc1OCCN(C)Cc1c(C2CC2)[nH]c2ncccc12,11.7
9,CC(C)[C@H](N)C(=O)N1CCCC(C2=Nc3ccccc3S(=O)(=O)N2)C1 (some centres undefined),7.27
10,Cc1ccnc(NC(=O)c2ccc(C)o2)c1,9.16
11,CCC(C)c1csc(NC(=O)Cc2csc(-c3nnc[nH]3)n2)n1 (centres undefined),10.5
12,N#Cc1cccnc1N1CCC(Nc2ccccc2)C1 (centres undefined),4.61
13,CN(CCSc1nncn1CC(F)(F)F)c1ccccc1,8.89
14,Cc1nsc(N2CCN(CC(=O)N(C3CC3)C(C)C3CC3)CC2)n1 (centres undefined),7.84
15,CCOCCNC(=O)CCC1CCCO1 (centres undefined),2.99
16,CN(C)C(C(=O)N1CCN(CCn2cccc2)CC1)c1cccc(F)c1 (centres undefined),-11.9
17,CC(=O)c1cnc(NCCN2CCCC2)nc1C,-8.98
18,O=C1CCC(=O)N1CCn1nnc(-c2ccc(Br)cc2)n1,-9.11
19,c1ccc2oc(C3CCN(Cc4ncon4)CC3)nc2c1,-10.5

# From ChEMBL document CHEMBL3988442, “University of Dundee, Small-Polar-MMV Screening Library” (2021)
